PKA-R1A act: PKA-R1A complex activation; PKA-R1A dissociation, Cy5-IP20 fluorescence polarization; scaled: DMSO 0%, 113 µM cGMP 100%; activation, % at 11.4 µM; actives 0.083% (n = 340,000); AID 504707;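 active = percent activation above the mean of all tested compounds plus 3 SD, cut at about 19% in these data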;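 also: higher means more PKAc released from R1A so a rise in polarization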
CHT allo act: allosteric activators of human choline transporter CHT; Q9GZV3; CHT-expressing cells, membrane potential dye, choline EC20; hits give high values; LV-AA mutant CHT in HEK293 cells; B-score at 10 µM; actives 0.49% (n = 310,000); AID 488977;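 active = initial fluorescence not abnormally high and integrated response B-score, plate-corrected, over 3 SD above library mean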
CHT inh: human CHT choline transport inhibition; CHT-expressing cells, membrane potential dye, choline response; hits give low values; B-score at 10 µM; actives 0.86% (n = 310,000); AID 488975;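 active = B-score over 3 SD under the library average, and starting fluorescence ratio not unusually high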;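 also: choline stimulus applied at its EC90 after an EC20 pre-addition; B-score computed on integrated fluorescence ratio after choline addition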
TMEM16A act: mouse TMEM16A channel activation, primary screen; Q8BHY3; HEK293 TMEM16A/YFP-H148Q/I152L, iodide quench fluorescence; hits give low values; B-score at 10 µM; actives 0.3% (n = 340,000);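 active = fluorescence-ratio B-score plate-corrected deviation score at least 3 library SD below zero, with starting fluorescence score within 5 deviations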;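 also: channel opened by trigger with iodide after compound preincubation; score built on the fluorescence ratio of max minus min over baseline; more negative score means more quench and so TMEM16A activation or potentiation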
ANO1 block: mouse TMEM16A channel inhibition, primary screen. Q8BHY3. HEK293 TMEM16A/YFP iodide influx fluorescence, ionomycin. normalized B-score (activity score, 25-100; higher = stronger inhibition) at 10 µM. actives 1.2% (n = 310,000). AID 588511;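 active = ratio plate-corrected score three or more library SD toward inhibition, starting fluorescence score within five deviations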;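 also: score derived from kinetic fluorescence span divided by baseline fluorescence per well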
PKA-R2B act: activates the human PKA-R2B holoenzyme complex | P22694+P31323 | PKA-R2B holoenzyme dissociation, Cy5-IP20 fluorescence polarization; R2B truncated from residue 108, S112A mutant; 0% DMSO only, 100% 113 µM cGMP | activation, % at 11.4 µM | actives 0.079% (n = 340,000);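 active = activation above a cutoff set at the mean over all compounds plus 3 SD, cut at about 18% in these data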;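 also: higher means more holoenzyme dissociation and a rise in polarization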
R1A FP artifact: fluorescence polarization artifact in PKA-R1A activator counter-screen; actives 7% (n = 280); AID 504799; shares compounds with PKA-R1A act; activation, % at 11.4 µM; Cy5-IP20 peptide alone, fluorescence polarization artifact counterscreen;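 active = mean activation over triplicate runs exceeds the adjusted cutoff derived for the parent primary screen, cut at about 19% in these data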;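 also: no PKA protein present so any polarization rise reflects compound interference; higher means stronger polarization artifact and likely false positive in parent screen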
PKA-R1A confirm: confirmation of PKA-R1A complex activators; shares compounds with PKA-R1A act; Cy5-IP20 fluorescence polarization, PKA-R1A holoenzyme dissociation; activation, % at 11.4 µM; actives 9% (n = 280); AID 504800;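 active = mean activation over replicate wells exceeds the adjusted hit threshold taken from the earlier primary screen, cut at about 20% in these data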
TMEM16A reconf: re-confirmation of mouse TMEM16A chloride channel inhibitors; shares compounds with ANO1 block; HEK293 TMEM16A/YFP-H148Q, iodide quench fluorescence; ionomycin added to raise cell calcium; inhibition, % at 10 µM; actives 39% (n = 2,300); AID 652189;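 active = mean duplicate percent inhibition, scaled so buffer wells are 0 and the reference blocker 100, over three buffer SD above buffer mean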
TMEM16A Ca cntr: alters calcium mobilization in TMEM16A HEK293 cells, counter-screen; shares compounds with ANO1 block; TMEM16A/YFP HEK293, Fluo4 calcium mobilization; calcium response (% of ionomycin), % at 10 µM; actives 2% (n = 2,300); AID 652231;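 active = duplicate-averaged calcium signal over 20% of the ionomycin maximum, relative to buffer baseline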;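 also: each well's signal is peak minus trough fluorescence divided by its pre-addition baseline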
YFP-HEK293 quench: parental YFP-HEK293 iodide quench counter-screen activity. shares compounds with ANO1 block. ionomycin. YFP ratio F(max-min)/F0 at 10 µM. 2,300 tested, under 10 active. AID 652233;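 active = yellow fluorescent protein signal ratio exceeding the buffer control mean by over 5 SD of those controls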;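 also: ratio is mean of duplicate wells from kinetic YFP trace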
ClC-1 inh: rat ClC-1 inhibition, TMEM16A specificity screen; shares compounds with ANO1 block; AID 652236; 2,300 tested, under 10 active; CHO ClC-1-YFP, iodide influx fluorescence quench; iodide control reads 0, buffer control 100; ratio percent, % at 10 µM;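 active = duplicate-mean ratio percent above the mean of iodide-only control wells, which defines zero, plus 5 of their SD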;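 also: higher percent means stronger block of ClC-1 iodide influx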
Target sequence (P35524 whole entry, looked up): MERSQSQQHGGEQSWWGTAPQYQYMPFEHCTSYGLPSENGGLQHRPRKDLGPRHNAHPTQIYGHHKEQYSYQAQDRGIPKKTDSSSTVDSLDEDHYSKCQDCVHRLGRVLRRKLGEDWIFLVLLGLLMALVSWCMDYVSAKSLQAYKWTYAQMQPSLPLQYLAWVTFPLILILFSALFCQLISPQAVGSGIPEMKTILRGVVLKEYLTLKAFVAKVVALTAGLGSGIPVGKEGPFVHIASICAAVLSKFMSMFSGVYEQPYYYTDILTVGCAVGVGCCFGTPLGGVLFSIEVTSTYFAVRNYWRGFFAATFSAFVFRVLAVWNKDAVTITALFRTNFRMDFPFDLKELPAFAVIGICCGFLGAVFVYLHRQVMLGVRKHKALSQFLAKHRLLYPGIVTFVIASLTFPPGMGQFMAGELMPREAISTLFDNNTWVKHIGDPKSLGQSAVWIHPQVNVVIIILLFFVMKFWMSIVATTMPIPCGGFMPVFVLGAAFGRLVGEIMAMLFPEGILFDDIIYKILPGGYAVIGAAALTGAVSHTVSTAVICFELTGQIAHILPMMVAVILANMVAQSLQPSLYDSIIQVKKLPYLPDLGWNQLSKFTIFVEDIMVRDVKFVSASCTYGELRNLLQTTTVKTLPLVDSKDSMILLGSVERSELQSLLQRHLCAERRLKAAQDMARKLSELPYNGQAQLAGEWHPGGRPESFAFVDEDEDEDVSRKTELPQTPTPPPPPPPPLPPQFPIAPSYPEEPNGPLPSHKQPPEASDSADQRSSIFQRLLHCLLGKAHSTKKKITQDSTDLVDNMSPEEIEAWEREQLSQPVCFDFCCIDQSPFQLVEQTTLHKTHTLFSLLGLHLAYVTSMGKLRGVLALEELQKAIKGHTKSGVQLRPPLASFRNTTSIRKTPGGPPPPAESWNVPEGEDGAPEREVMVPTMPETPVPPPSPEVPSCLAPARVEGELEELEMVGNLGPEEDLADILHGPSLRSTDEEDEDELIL
Large screens that a line does not name were inactive (follow-up assays come after a bar, where shown). A selection: hits, their analogues and other compounds. The true share with any hit is near 2.5%.

Cn1c(SCC(=O)Nc2ccc3c(c2)OCCO3)nnc1-c1ccco1	ANO1 block 100 | TMEM16A reconf inactive | TMEM16A Ca cntr inactive | YFP-HEK293 quench inactive | ClC-1 inh inactive
CCCC1(C(=O)O)NC(c2ccccc2O)C2C(=O)N(Cc3ccccc3)C(=O)C21 (configuration not stated)	ANO1 block 100 | TMEM16A reconf inactive | TMEM16A Ca cntr inactive | YFP-HEK293 quench inactive | ClC-1 inh inactive
CCOc1ccc(OCC(O)CNC2CCN(Cc3ccccc3)CC2)cc1 (configuration not stated)	none
CN(C)c1nccc(N(Cc2ccccc2)Cc2ccccc2)c1C#N	ANO1 block 25 | TMEM16A reconf inactive | TMEM16A Ca cntr inactive | YFP-HEK293 quench inactive | ClC-1 inh inactive
Cc1ccc(/C=C2\C(=O)ON=C2c2ccccc2)o1	none (no result: PKA-R1A act, PKA-R2B act)
CCOc1ccc(/C=C/C(=O)NC2CCCCC2)cc1	none
COc1ncnc2c1oc1nc(CC(C)C)c3c(c12)CC(C)(C)OC3	PKA-R1A act 20 | R1A FP artifact inactive | PKA-R1A confirm inactive
CC(=O)c1ccc(NS(=O)(=O)c2ccc(CC(C)C)cc2)cc1	ANO1 block 100 | TMEM16A reconf 54% | TMEM16A Ca cntr inactive | YFP-HEK293 quench inactive | ClC-1 inh inactive
COc1cc(NC(=O)COc2cc(O)c3c(c2)OC(C)(C)CC3=O)cc(OC)c1OC	ANO1 block 100 | TMEM16A reconf 20.5% | TMEM16A Ca cntr inactive | YFP-HEK293 quench inactive | ClC-1 inh inactive
CC1CC(N(C(=O)c2ccco2)c2ccccc2)c2ccccc2N1C(=O)c1ccco1 (configuration not stated)	PKA-R1A act 19 | R1A FP artifact inactive | PKA-R1A confirm inactive
CN1C(=O)Cc2cc(S(=O)(=O)NCc3cccs3)ccc21	none
Cc1ccc(C(=O)Cn2c(C)cc(C)c(C#N)c2=O)cc1	none
CC(C)CC[n+]1ccn(-c2nc3ccccc3nc2[N-]S(=O)(=O)c2ccc(Cl)cc2)c1	none
O=c1c(Sc2ccccc2)c(C(F)(F)F)[nH]n1-c1ccccc1	ANO1 block 100 | TMEM16A reconf 24% | TMEM16A Ca cntr inactive | YFP-HEK293 quench inactive | ClC-1 inh inactive
O=C(CN(c1ccccc1)S(=O)(=O)c1ccc(Cl)cc1)Nc1cccnc1	none
COc1ccc(NC(=O)c2cc3cccc(OC)c3oc2=Nc2ccc(C(=O)O)cc2)cc1OC	none (no result: CHT allo act, CHT inh, ANO1 block)
CC(NC(=O)Cc1ccccc1)C(=O)O (configuration not stated)	none (no result: CHT allo act, CHT inh, ANO1 block)
CCCCCCCn1c(C)nnc1-c1cnn(C)c1N	PKA-R1A act 20 | R1A FP artifact inactive | PKA-R1A confirm inactive
CN(C)CCOC(=O)CCCCCCCCC(=O)OCCN(C)C	none
O=C(Nc1ncnc2sc3c(c12)CCCC3)c1ccncc1	none
Cc1nnc(SCC(=O)NC2CCCCC2)[nH]c1=O	none
O=C(CSc1ccc(-c2ccncc2)nn1)N1CCCCC1	PKA-R1A act 19 | R1A FP artifact inactive | PKA-R1A confirm inactive
CC#CC(=O)NC1CCCN(C2Cc3ccccc3C2)C1 (configuration not stated)	PKA-R1A act 19 | R1A FP artifact inactive | PKA-R1A confirm inactive
Cc1ccc(CNC(=O)C2CC2c2ccccc2)cc1 (configuration not stated)	none
Cc1cc(OCC(=O)NCCc2c[nH]c3ccccc23)c2c(C)cc(=O)oc2c1	none
CCc1nc2sc3ccccc3c(=O)c2c(=O)n1CCOC	ANO1 block 25 | TMEM16A reconf inactive | TMEM16A Ca cntr inactive | YFP-HEK293 quench inactive | ClC-1 inh inactive
CCOC(=O)N1CCN(C(=O)CSc2ccc3nnc(-c4ccccn4)n3n2)CC1	none
O=C1CS/C(=N/N=C/c2cccs2)N1Cc1ccc(F)cc1	none (no result: PKA-R1A act, PKA-R2B act)
CC(=O)c1ccc(NC(=O)CSc2nc3nc(C)cc(C)n3n2)cc1	PKA-R1A act 19 | R1A FP artifact inactive | PKA-R1A confirm inactive
Cc1c(NC(=O)C(C)Oc2ccc(Br)cc2)c(=O)n(-c2ccccc2)n1C (configuration not stated)	none (no result: CHT allo act, CHT inh, ANO1 block)
Cc1ccc(S(=O)(=O)n2cnc(C)c2)cc1	PKA-R1A act 20 | R1A FP artifact inactive | PKA-R1A confirm inactive
N#Cc1ccccc1S(=O)(=O)N1CCN(CC(O)CN2CCOCC2)CC1 (configuration not stated)	none (no result: CHT allo act, CHT inh, ANO1 block)
COC(=O)c1ccc(-n2c(C)cc(C(=O)CSc3ccc(NC(C)=O)cc3)c2C)cc1	ANO1 block 25 | TMEM16A reconf 24% | TMEM16A Ca cntr inactive | YFP-HEK293 quench inactive | ClC-1 inh inactive
Cc1cc(C)c2nc(-c3ccccn3)cc(C(=O)Nc3ccc(S(=O)(=O)Nc4onc(C)c4C)cc3)c2c1	none (no result: PKA-R1A act, PKA-R2B act)
O=C(Nc1ccc(S(=O)(=O)N2CCOCC2)cc1)C1CC1	none
CCOc1cc(C(=S)N2CCC(O)CC2)ccc1OS(=O)(=O)c1ccc(Br)cc1	ANO1 block 25 | TMEM16A reconf inactive | TMEM16A Ca cntr inactive | YFP-HEK293 quench inactive | ClC-1 inh inactive
O=C(O)c1cc(-c2cccnc2)nc2ccc(Br)cc12	none
CCC(=O)Nc1ccc(C(=O)NNC(=O)COc2cccc(C)c2)cc1	PKA-R1A act 20 | R1A FP artifact inactive | PKA-R1A confirm inactive
NC(=O)C1CCN(C(=O)C(=O)c2cn(CC(=O)N3CCCC3)c3ccccc23)CC1	PKA-R1A act 20 | R1A FP artifact inactive | PKA-R1A confirm inactive

Assay outcomes as filed in PubChem BioAssay.
